Results from PubChem BioAssay.
“And” between values parts separate entries of the source, which are not always exact repeats. Equal entries are not always repeated. Records with an inconclusive call do not appear. The source made the active and inactive calls.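 The calls were made as follows, unless noted: active = normalized viability below 100% at a tested concentration; inactive = the rest.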

How the values were obtained:
[1] = liver-stage malaria parasite growth inhibition, primary screen, cell-based, HepG2, luciferase luminescence, HepG2 viability (AID 624349; in the data active = parasite load remaining mostly below about 12%, no sharp cut-off; inactive = mostly above about 10%;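 also: 100% = mean of DMSO negative control wells on the same plate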); conditions: P. berghei liver stage in HepG2, luciferase luminescence, concentration not given here; parasite load remaining: stronger effect = lower value; viability: measured here: HepG2 viability without parasites
[2] = stimulators of nuclear beta-catenin in C2C12, primary screen, imaging, WNT3A-conditioned medium, mouse C2C12, NPC library (AID 1117326; in the data active = nuclear beta-catenin stimulation mostly above about 4.2%, no sharp cut-off; inactive = mostly below about 10%); conditions: stronger effect = higher value
[3] = stimulators of insulin release from INS-1E, primary screen, cell-based, 5 mM glucose, NPC library (AID 1117329;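 active = compound raises insulin release from rat beta cells at 5 mM glucose, no numeric limit stated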); conditions: rat INS-1E insulin secretion, at 10 µM, stronger effect = higher value
[4] = growth inhibition of GSK3B-pretreated HCT116 cells – cell-based, CellTiter-Glo, 0.2 to 20 µM (AID 1117336;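 active = compounds lowering colon cancer cell viability after pretreatment blocking the GSK3B kinase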); conditions: HCT116 viability after GSK3B inhibitor, at 20 µM, stronger effect = higher value
[5] = inhibition of endothelial tube formation, primary screen, imaging, VEGF stimulated, CD31 staining, tube area, NPC library (AID 1117340;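 active = compound that reduces growth-factor-driven endothelial tube area in a mixed cell culture, no cutoff stated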); conditions: VEGF-stimulated ADSC/ECFC co-culture, at 10 µM, stronger effect = higher value
[6] = glucagon-like peptide 1 release enhancers, primary assay, NCI-H716 cell line, NPC library (AID 1117341;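 active = compound raises GLP1 secretion from the human gut endocrine cells, with no numeric limit stated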); conditions: NCI-H716 cells, at 10 µM, stronger effect = higher value
[7] = HCT116 colon cancer cell growth inhibition, primary screen, CellTiter-Glo luminescence, NPC library (AID 1117342;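 active = compounds that lower survival of HCT116 colon cancer cells in the luminescence readout, no numeric limit stated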); conditions: at 20 µM (top of the series)
[8] = CellTiter-Glo luminescent readout of SW480 viability loss, NPC library primary (AID 1117343;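 active = compounds that lower viability of the colon cancer cells in the luminescence readout, with no numeric limit stated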); conditions: CellTiter-Glo luminescence; at 20 µM (top of the series) unless noted
[9] = decreased DLD-1 cellular survival, CellTiter-Glo luminescent readout, NPC compound collection, primary HTS (AID 1117346;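 active = compounds that lower survival of DLD-1 colon cancer cells in the luminescence readout, no cutoff given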); conditions: DLD-1 viability, CellTiter-Glo luminescence; at 20 µM (top of the series)
[10] = viability loss in pontine glioma line – cell-based, SU-DIPG-XXV, MIPE5.0, CellTiter-Glo, qHTS, dose response (AID 1347065; cut-off not given, nearly all actives have AC50 up to about 26 µM;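 also: cells exposed to compound for 48 hours before ATP readout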); conditions: CellTiter-Glo ATP luminescence
[11] = growth inhibition of DIPG glioma cells, dose response, cell-based, JHH-DIPG-1, MIPE4.0, CellTiter-Glo, qHTS (AID 1347062; cut-off not given, nearly all actives have AC50 up to about 27 µM); conditions: JHH-DIPG-1 viability, CellTiter-Glo ATP luminescence
[12] = growth inhibition of DIPG glioma cells, dose response, cell-based, SU-DIPG-IV, MIPE4.0, CellTiter-Glo, qHTS (AID 1347063; cut-off not given, nearly all actives have AC50 up to about 30 µM;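 also: compound exposure lasted 48 hours before the viability readout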); conditions: SU-DIPG-IV viability, CellTiter-Glo ATP luminescence
[13] = SU-DIPG-VI glioma cell viability, MIPE4.0 library, CellTiter-Glo luminescence, qHTS (AID 1347066; cut-off not given, nearly all actives have AC50 up to about 30 µM;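 also: cells exposed to compound for 48 hours before readout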); conditions: CellTiter-Glo ATP luminescence
[14] = JHH-DIPG-1 glioma cell viability, MIPE5.0 library, CellTiter-Glo luminescence, qHTS (AID 1347067; cut-off not given, nearly all actives have AC50 up to about 26 µM;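 also: cells exposed to compound for 48 hours before readout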); conditions: JHH-DIPG-1 glioma viability, CellTiter-Glo ATP luminescence
[15] = SU-DIPG-XXV glioma cell viability, MIPE5.0 library, qHTS (AID 1347068; cut-off not given, nearly all actives have IC50 up to about 30 µM;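 as to IC50: cells exposed to compound for 48 hours before viability readout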)
[16] = sensitizers of A549 cells to miR-34 induction, primary screen, imaging, A549 dox-inducible miR-34, nuclei and caspase counts (AID 1347080;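 active = compounds whose cell count with miR-34 switched on is under 0.7 times the count with it off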); conditions: A549 miR-34 inducible, Hoechst nuclei count, 48 h
[17] = phospholipid biosynthesis inhibitors in animal cells, primary screen, cell-based, LOPAC library, screen 4 (AID 1347384; call rule not given here); conditions: phospholipid biosynthesis inhibition screen, at 10 µM
[18] = survival rescue of mitochondrial mutant cells in low glucose, primary screen, MELAS cybrids, Rieske KO mouse fibroblasts, CellTiter-Glo (AID 1508586;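 active = mean z-score across replicates of 1.96 or higher in either the MELAS or the Rieske mutant cell line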;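 also: z relative to plate mean and SD of compound and empty wells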)
[19] = viability rescue of complex I mutant cybrids, primary screen, cell-based, galactose medium, ATP luminescence (AID 1645843;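 active = z-score of at least 1.8 in each of two replicates, scored against plate mean and spread of sample wells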;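 also: positive z means more ATP and so rescue of galactose-driven cybrid death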); conditions: complex I mutant cybrid cells, 72 h, stronger effect = higher value
[20] = ovarian cancer cell viability with rucaparib, profiling panel, oncology-focused library, rucaparib conditional (AID 1508598); conditions: patient-derived ovarian cancer cells, CellTiter-Glo viability, 144 h, stronger effect = lower value
[21] = stronger effect = lower value, cell number ratio, induced over uninduced
[22] = measured here: relative caspase fold change +Dox/-Dox
[23] = measured here: total cells with miR-34 induction, stronger effect = lower value
[24] = measured here: total cells without miR-34 induction
[25] = MELAS cybrid survival, CellTiter-Glo 48 h, stronger effect = higher value
[26] = Rieske KO mouse fibroblast survival, CellTiter-Glo 72 h

Clc1ccc(C(Cn2ccnc2)OCc2c(Cl)cccc2Cl)c(Cl)c1 (stereo not drawn)
active: viability decrease [4] 110% | tube area decrease [5] 107% | GLP1 secretion stimulation [6] 35.3% | inhibition of viability [7] 113% | viability decrease (inhibition) [8] 132% | viability decrease (inhibition) [9] 101% | AC50 [10] 23.5 µM
inactive: parasite load remaining [1] 26.3% and 91.5% | nuclear beta-catenin stimulation ([2]; at 10 µM) 1.3% | insulin secretion stimulation [3] 3.1%
-1.1%: nuclear beta-catenin stimulation ([2]; stimulation, at 2 µM)
46.9% and 87.2%: viability [1]

COc1ccc2cccc(CCNC(C)=O)c2c1
8590 and 5820 and 7020: cell count [16, 23]
0.381 and 0.908 and 0.855: fold change [16, 22]
inactive: nuclear beta-catenin stimulation ([2]; at 10 µM) 1.6% | insulin secretion stimulation [3] -1.5% | viability decrease [4] 2.7% | tube area decrease [5] 1% | GLP1 secretion stimulation [6] -0.3% | inhibition of viability [7] 3.7% | viability decrease (inhibition) [8] -8.5% | viability decrease (inhibition) [9] 3.3% | outcome [11] | outcome [12] | outcome [10] | outcome [13] | outcome [14] | outcome [15] | fold change [16, 21] 0.904 and 0.982 and 0.944 | outcome [17] | z-score [18, 25] 0.556 and -0.393 | z-score [19] 0.205
-1%: nuclear beta-catenin stimulation ([2]; stimulation, at 2 µM)
9510 and 5930 and 7430: cell count [16, 24]
0.28 and -0.0702: z-score [18, 26]

COCCCN1CCC(NC(=O)c2cc(Cl)c(N)c3c2OCC3)CC1
active: AC50 [13] 23.5 µM
-2%: nuclear beta-catenin stimulation ([2]; stimulation, at 2 µM)
8300 and 5970: cell count [16, 24]
8080 and 7810: cell count [16, 23]
-0.104 and -0.205: z-score [18, 26]
0.687 and 0.593: fold change [16, 22]
inactive: nuclear beta-catenin stimulation ([2]; at 10 µM) 0.7% | insulin secretion stimulation [3] 1% | viability decrease [4] -4.2% | tube area decrease [5] -8% | GLP1 secretion stimulation [6] 1.9% | inhibition of viability [7] 3.4% | viability decrease (inhibition) [8] -13.9% | viability decrease (inhibition) [9] -4.2% | outcome [11] | outcome [14] | outcome [15] | fold change [16, 21] 0.972 and 1.31 | z-score [18, 25] -0.321 and -0.32

N=C(N)c1ccc2cc(OC(=O)c3ccc(N=C(N)N)cc3)ccc2c1
1.3 and 0.971: fold change [16, 22]
3730 and 5820: cell count [16, 23]
3670 and 6340: cell count [16, 24]
inactive: nuclear beta-catenin stimulation ([2]; at 10 µM) 0% | insulin secretion stimulation [3] 1.85% | viability decrease [4] 4.1% | tube area decrease [5] -18% | GLP1 secretion stimulation [6] 2.8% | inhibition of viability [7] 30.6% | viability decrease (inhibition) [8] 36.9% | viability decrease (inhibition) [9] 1.2% | outcome [11] | outcome [12] | outcome [10] | outcome [13] | outcome [14] | outcome [15] | fold change [16, 21] 1.02 and 0.918 | z-score [18, 25] -0.205
0.3%: nuclear beta-catenin stimulation ([2]; stimulation, at 2 µM)
0.234: z-score [18, 26]

CN(C)C(=O)COC(=O)Cc1ccc(OC(=O)c2ccc(N=C(N)N)cc2)cc1
0.433: fold change [16, 22]
8560: cell count [16, 23]
0.4%: nuclear beta-catenin stimulation ([2]; stimulation, at 2 µM)
0.0145: z-score [18, 26]
inactive: nuclear beta-catenin stimulation ([2]; at 10 µM) 1.4% | insulin secretion stimulation [3] -0.35% | viability decrease [4] 16.9% | tube area decrease [5] -11.6% | GLP1 secretion stimulation [6] -0.7% | inhibition of viability [7] 13.5% | viability decrease (inhibition) [8] -4.4% | viability decrease (inhibition) [9] 4.3% | outcome [11] | outcome [10] | outcome [14] | outcome [15] | fold change [16, 21] 0.981 | z-score [18, 25] -0.283
8730: cell count [16, 24]

N[C@@H](Cc1c[nH]c2ccc(O)cc12)C(=O)O
9860: cell count [16, 24]
0.787: fold change [16, 22]
10300: cell count [16, 23]
inactive: nuclear beta-catenin stimulation ([2]; at 10 µM) 1.6% | insulin secretion stimulation [3] 2.1% | viability decrease [4] -0.3% | tube area decrease [5] 1.7% | GLP1 secretion stimulation [6] 3.1% | inhibition of viability [7] 2.5% | viability decrease (inhibition) [8] -17.1% | viability decrease (inhibition) [9] -5.7% | outcome [12] | outcome [10] | outcome [13] | outcome [14] | outcome [15] | fold change [16, 21] 1.04 | outcome [17] | z-score [19] 0.37
3.9%: nuclear beta-catenin stimulation ([2]; stimulation, at 2 µM)

CNC(=O)c1ccccc1Sc1ccc2c(/C=C/c3ccccn3)n[nH]c2c1
7.2%: nuclear beta-catenin stimulation ([2]; stimulation, at 2 µM)
inactive: nuclear beta-catenin stimulation ([2]; at 10 µM) 4.6% | insulin secretion stimulation [3] 4.65% | viability decrease [4] 21% | GLP1 secretion stimulation [6] 1% | inhibition of viability [7] 45.5% | viability ([20]; at 0.000305 µM, OCI-C5x cells, with rucaparib 10 µM, 100% = cells with rucaparib alone) 107% | viability ([20]; at 0.000305 µM, OCI-C5x cells, without rucaparib) 114% | viability ([20]; at 0.000305 µM, OCI-P5x cells, with rucaparib 20 µM, 100% = cells with rucaparib alone) 106% | viability ([20]; at 0.00122 µM, OCI-C5x cells, with rucaparib 10 µM, 100% = cells with rucaparib alone) 116% | viability ([20]; at 0.00122 µM, OCI-C5x cells, without rucaparib) 110% | viability ([20]; at 0.00122 µM, OCI-P5x cells, with rucaparib 20 µM, 100% = cells with rucaparib alone) 112% | viability ([20]; at 0.00488 µM, OCI-C5x cells, with rucaparib 10 µM, 100% = cells with rucaparib alone) 109% | viability ([20]; at 0.00488 µM, OCI-C5x cells, without rucaparib) 110% | viability ([20]; at 0.00488 µM, OCI-P5x cells, with rucaparib 20 µM, 100% = cells with rucaparib alone) 106% | viability ([20]; at 0.0195 µM, OCI-C5x cells, with rucaparib 10 µM, 100% = cells with rucaparib alone) 114% | viability ([20]; at 0.0195 µM, OCI-C5x cells, without rucaparib) 103% | viability ([20]; at 0.0195 µM, OCI-P5x cells, with rucaparib 20 µM, 100% = cells with rucaparib alone) 108% | viability ([20]; at 0.0781 µM, OCI-C5x cells, with rucaparib 10 µM, 100% = cells with rucaparib alone) 118% | viability ([20]; at 0.0781 µM, OCI-P5x cells, with rucaparib 20 µM, 100% = cells with rucaparib alone) 126% | viability ([20]; at 0.313 µM, OCI-C5x cells, with rucaparib 10 µM, 100% = cells with rucaparib alone) 110% | viability ([20]; at 0.313 µM, OCI-P5x cells, with rucaparib 20 µM, 100% = cells with rucaparib alone) 101% | viability ([20]; at 1.25 µM, OCI-C5x cells, with rucaparib 10 µM, 100% = cells with rucaparib alone) 112% | viability ([20]; at 1.25 µM, OCI-C5x cells, without rucaparib) 105% | viability ([20]; at 5 µM, OCI-C5x cells, with rucaparib 10 µM, 100% = cells with rucaparib alone) 110% | viability ([20]; at 5 µM, OCI-P5x cells, with rucaparib 20 µM, 100% = cells with rucaparib alone) 107%
active: tube area decrease [5] 106% | viability decrease (inhibition) [8] 59.2% | viability decrease (inhibition) [9] 56.9% | AC50 [10] 1.18 µM | AC50 [14] 5.25 µM | IC50 [15] 3.72 µM | viability ([20]; at 0.000305 µM, OCI-P5x cells, without rucaparib) 95.9% | viability ([20]; at 0.00122 µM, OCI-P5x cells, without rucaparib) 93.6% | viability ([20]; at 0.00488 µM, OCI-P5x cells, without rucaparib) 98% | viability ([20]; at 0.0195 µM, OCI-P5x cells, without rucaparib) 94.2% | viability ([20]; at 0.0781 µM, OCI-C5x cells, without rucaparib) 98.3% | viability ([20]; at 0.0781 µM, OCI-P5x cells, without rucaparib) 96.6% | viability ([20]; at 0.313 µM, OCI-C5x cells, without rucaparib) 97.7% | viability ([20]; at 0.313 µM, OCI-P5x cells, without rucaparib) 87.8% | viability ([20]; at 1.25 µM, OCI-P5x cells, with rucaparib 20 µM, 100% = cells with rucaparib alone) 95.4% | viability ([20]; at 1.25 µM, OCI-P5x cells, without rucaparib) 85.8% | viability ([20]; at 5 µM, OCI-C5x cells, without rucaparib) 93.2% | viability ([20]; at 5 µM, OCI-P5x cells, without rucaparib) 83%

COC(c1ccccc1)(c1ccccc1)[C@H](Oc1nc(C)cc(C)n1)C(=O)O
inactive: nuclear beta-catenin stimulation ([2]; at 10 µM) -1.5% | insulin secretion stimulation [3] 4.3% | viability decrease [4] -12.3% | tube area decrease [5] 10.8% | GLP1 secretion stimulation [6] -5.9% | inhibition of viability [7] 6.7% | viability decrease (inhibition) [8] 9.7% | viability decrease (inhibition) [9] -0.4% | outcome [11] | outcome [12] | outcome [10] | outcome [13] | outcome [14] | outcome [15]
0%: nuclear beta-catenin stimulation ([2]; stimulation, at 2 µM)
